Vaccinia pol inh: vaccinia E9 polymerase processive synthesis inhibitors, primary screen, biochemical, absorbance; Vaccinia virus DNA polymerase (E9) processive complex; in vitro processive DNA synthesis, absorbance read-out; hits give low values; normalized absorbance, % (no concentration beside the values); 0.94% of 46,000 active; AID 493162, 2011; in the data active means normalized absorbance mostly below about 85%, no sharp cut-off; inactive means mostly above about 86%
The depositor's hits bear a star. The entries come from a sample that favours hits as a whole.

SMILES | Vaccinia pol inh
NNc1ccc(Br)cc1 | 54.0*
COC(=O)c1ccccc1-c1ccc(/C=C2\C(=O)N(C)C(=O)C(C#N)=C2C)o1 | 99.5
CC(=Nc1c2c(nc3ccccc13)N(C)CC2)N(C)C | 99.8
CCC(CO)NCC(O)Cn1c2ccccc2c2ccccc21 (stereo not drawn) | 79.8*
C(=NCc1cccnc1)c1c2ccccc2cc2ccccc12 | 42.2*
N#CC(C#N)=C(Nc1ccc(Br)cc1)SCc1ccc(F)cc1 | 86.4
CCc1c(C)nc2ccc(OC)cc2c1Cl | 104.0
S=C1NCN(Cc2ccccc2)CN1Cc1ccccc1 | 99.8
O=C(NCCCN1CCCCC1)c1ccc2c(c1)sc1nc(-c3ccccc3)cn12 | 58.1*
Cc1cc2ccccc2c(N=Cc2cc(Br)cc(Br)c2O)c1C#N | 80.6
Cc1cc(C)c(-n2c(SCC(=O)c3ccc(C#N)cc3)n[nH]c2=O)c(C)c1 | 96.8
COc1ccc2cc3cc(C(=O)NC4CCCC(C)C4C)oc3nc2c1 (stereo not drawn) | 101.2
O=C(Cn1c2c(c(-c3ccccc3)cc1=O)CCCC2)N1CCCC1 | 104.5
C/C(=C\C(=Nc1ccccc1O)c1ccccn1)c1ccccn1 | 103.9
COC(=O)C(NC(=O)Nc1ccccc1)C(C)C (stereo not drawn) | 100.9
Cc1c(C(=O)Nc2ccc3ccccc3c2)oc2ccccc12 | 99.6
O=C(O)CCC(=O)c1ccc(Cl)s1 | 101.6
O=C(Nc1ccccc1C(=O)O)OCC1c2ccccc2-c2ccccc21 | 41.1*
Cc1cc(C)c(N2CCCC2C(=O)Nc2cccc(C(F)(F)F)c2)c(C)c1 (stereo not drawn) | 103.9
CCc1ccc2oc(-c3ccccc3)cc(=NCc3cccnc3)c2c1 | 79.8*
CCOC(=O)CN1C(=O)/C(=C/c2ccccc2)SC1=S | 81.5*
CN1CCN(c2cc(-c3ccccc3)nc3ccccc23)CC1 | 78.9*
O=C(O)CN1C(=O)/C(=C/c2ccccc2)SC1=S | 90.0
Cc1nnsc1C(=O)N1CCN(C2c3ccccc3-c3ccccc32)CC1 | 111.2
CC1Cc2ccccc2N1S(=O)(=O)c1cc(Br)cnc1N (stereo not drawn) | 100.5
SMILES | Vaccinia pol inh
O=C(NCCCN1CCOCC1)c1ccccc1 | 100.4
O=C(O)CCC(=O)Nc1cccc(O)c1 | 100.0
CCCN(CCC)c1cc(Cl)nc(SC)n1 | 109.7
Cc1sc(/N=C/c2c[nH]c3ccccc23)c(C#N)c1C | 92.0
COc1ccc(CCn2c(=S)[nH]c3ccc(Cl)cc3c2=O)cc1OC | 103.1
CCN(C(=O)Cn1cc(C(=O)C2CC2)c2ccccc21)c1ccccc1 | 97.9
CCOC(=O)C1=C(N)Oc2n[nH]c(C)c2C1c1cccs1 (stereo not drawn) | 99.9
c1ccc2nc3c(nc2c1)c1ccccc1n3CCN1CCOCC1 | 65.3*
CCS(=O)(=O)N1CCN=C1SCc1ccc(C)cc1 | 101.1
COc1cc(/C=C2\SC(=S)N(C(C(=O)O)C(C)C)C2=O)cc(OC)c1O (stereo not drawn) | 99.6
COc1ccc2nc(N(CCN(C)C)C(=O)c3cccs3)sc2c1 | 94.7
COc1ccc(CNc2ccccn2)cc1OC | 98.8
COc1ccc(-c2coc3cc4oc(=O)c5c(c4cc23)CCCCC5)cc1 | 93.7
O=C(O)CN1CCC(c2ccccc2)CC1 | 102.7
Cc1cc(Nc2ccc(O)cc2)c2ccccc2n1 | 84.1
COC(=O)c1cc2c(Cl)nc3ccc(C)cc3c2s1 | 91.3
O=C(Nc1ccc(F)cc1F)Nc1noc2c1COc1ccccc1-2 | 93.0
c1ccc(-c2nc(N3CCCC3)nc3ccccc23)cc1 | 99.3
COc1ccc2c(C)nc(/N=C(N)/N=C(\C)c3ccccc3C(=O)O)nc2c1 | 31.4*
O=C(O)c1ccc(N2N=C(C(F)(F)F)/C(=C/c3ccc(OC(=O)c4cccs4)cc3)C2=O)cc1 | 23.3*
Cc1ccc(Cl)cc1NC(=O)CC(NCC1CCCO1)C(=O)O (stereo not drawn) | 104.3
CCSC1=NC(C)(C)C=C(C)N1 | 117.8
COCCn1c(C)cc(C(=O)CSc2ncnc3sc(C)c(C)c23)c1C | 111.4
COC(=O)c1sc(-c2ccccc2)cc1NC(=O)C1CCCCC1 | 100.6
Cc1ccc2cc3cc(C(=O)NCCCN4CCCCCC4)sc3nc2c1 | 66.0*
SMILES | Vaccinia pol inh
COc1cc2c(cc1OC)C(c1ccccc1)CC(=O)N2 (stereo not drawn) | 85.0
CC(=O)n1c2ccc(C)cc2c2nc3ccccc3nc21 | 92.9
Cc1ccc(/C=C2/SC(=Nc3ccc(O)cc3)NC2=O)o1 | 101.6
O=C(O)CNS(=O)(=O)c1ccccc1C(F)(F)F | 101.8
O=C1c2ccccc2-c2onc3c(Br)cc(N4CCCCC4)c1c23 | 73.3*
O=C(O)CCCC(=O)Nc1nc2ccccc2[nH]1 | 96.8
Cc1ccc(C)n1-c1sccc1C(=O)CC#N | 109.5
CCCc1ccc(NC(=S)OCC)cc1 | 96.6
O=C(CCN1CCc2ccccc2C1)Nc1ccc2c(c1)CCC2 | 106.1
N#CC(C#N)=C(Nc1ccccc1Cl)SCc1cccc(F)c1 | 25.8*
CC1=C(C(=O)O)N2C(=O)[C@@H](NC(=O)[C@H](N)c3ccc(O)cc3)[C@H]2SC1 | 100.2
CCOC(=O)CCc1ccc(OCc2c(C)c(C)c(C)c(C)c2C)cc1 | 96.1
OCC(O)Cn1c2ccc(Br)cc2c2cc(Br)ccc21 (stereo not drawn) | 64.7*
Cc1cc(OCC(=O)NC(Cc2c[nH]c3ccccc23)C(=O)O)cc(C)c1Cl (stereo not drawn) | 59.8*
Cc1ccc(C(C)(C)C)cc1S(N)(=O)=O | 95.4
O=C(Cc1cccc2ccccc12)N1CCN(Cc2ccccc2)CC1 | 101.9
CC/C(O)=c1\ccc2cccc3nc(CC)nc1c23 | 84.9
CCCCN1CCN(c2nc(-c3ccccc3)c3cc(C)ccc3n2)CC1 | 100.5
COC(=O)c1cc(-c2cccnc2)nc2ccccc12 | 96.4
C(=NCc1cccnc1)c1ccc2c(c1)OCO2 | 106.1
Cc1nc2ccc(S(=O)(=O)NC(C(=O)Nc3ccccc3C)c3ccccc3)cc2s1 (stereo not drawn) | 96.9
COc1ccc(OCC(=O)N2CCN(c3ccccc3)CC2)cc1 | 100.8
O=C(O)CCC(=O)Nc1ccc(Oc2ccc(Cl)cc2)cc1 | 94.0
COC(=O)c1ccccc1NCNc1ccccc1C(=O)OC | 100.2
CCOC(=O)NC(=S)Nc1ccc(NC(=O)c2cc(Cl)ccc2O)c(Cl)c1 | 99.2
SMILES | Vaccinia pol inh
Cc1nc2c(C(=O)NCC3CCCO3)cnn2c(C)c1Cc1ccccc1Cl (stereo not drawn) | 102.1
CN(C(=O)COC(=O)c1ccc(Cl)c(N)c1)C1CCCCC1 | 98.4
COc1ccc(C2(CNC(=O)C(c3ccccc3)c3ccccc3)CCOCC2)cc1 | 98.9
CCOC(=O)c1cc(-c2ccccc2)n(CCC(=O)O)c1C | 88.3
C=CCc1cccc2cc(C(=O)N3CCN(c4ccccc4F)CC3)c(=O)oc12 | 100.9
Cc1ccc(NC(=O)CSc2ncnc3ccccc23)cc1C | 108.8
O=C(CSC1=NCCc2ccccc21)c1ccc(-c2ccccc2)cc1 | 69.0*
CCOc1ccc(-c2nc(=S)[nH][nH]2)cc1 | 101.1
CC(C)[C@@H]1NC(=O)[C@H](Cc2ccccc2)NC(=O)[C@@H](CC(=O)O)NC(=O)CNC(=O)[C@H](CCCN=C(N)N)NC1=O | 100.8
O=C(O)CC(c1ccsc1)n1cccc1 (stereo not drawn) | 101.6
CC(C)C(C(=O)O)N1C(=O)/C(=C/c2ccccc2)SC1=S (stereo not drawn) | 83.0*
Cc1ccc2c(c1)N(C(=O)N1CCC(C(=O)O)CC1)CC(C)O2 (stereo not drawn) | 93.6
CCOC(=O)C1CCCN(C(=O)CSc2ccc3ccccc3c2)C1 (stereo not drawn) | 93.8
Cc1cc(=O)oc2c(CN3CCCCC3)c(O)ccc12 | 99.7

From PubChem
